Experiment [1] deals with Rap guanine nucleotide exchange factor 3 (Homo sapiens) (UniProt O95398). Nature of the experiment: Confirmatory qHTS for antagonist of cAMP-regulated guanine nucleotide exchange factor 3 (EPAC1) (AID 1645880).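 Further: plate controls were DMSO only for no effect and full effect of the ATA control for full effect; nearly all actives have a fitted effect of over 55% in size.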 Particulars: EPAC1 Rap1B-BODIPY-GDP exchange, fluorescence; activity, negative = inhibition: at 115 µM (top of the series). Summed up: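 Released BODIPY-GDP fluoresces less than Rap1-bound BODIPY-GDP; the signal is followed at 480/540 nm at 5-min intervals over 30 min, after 5 min at room temperature. Reactions contain 100 nM EPAC1, 250 nM RAP1B-BODIPY-GDP and 50 uM GDP; results are normalized to ATA and DMSO.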
Rap guanine nucleotide exchange factor 3 (Homo sapiens), sequence (O95398 whole entry, looked up): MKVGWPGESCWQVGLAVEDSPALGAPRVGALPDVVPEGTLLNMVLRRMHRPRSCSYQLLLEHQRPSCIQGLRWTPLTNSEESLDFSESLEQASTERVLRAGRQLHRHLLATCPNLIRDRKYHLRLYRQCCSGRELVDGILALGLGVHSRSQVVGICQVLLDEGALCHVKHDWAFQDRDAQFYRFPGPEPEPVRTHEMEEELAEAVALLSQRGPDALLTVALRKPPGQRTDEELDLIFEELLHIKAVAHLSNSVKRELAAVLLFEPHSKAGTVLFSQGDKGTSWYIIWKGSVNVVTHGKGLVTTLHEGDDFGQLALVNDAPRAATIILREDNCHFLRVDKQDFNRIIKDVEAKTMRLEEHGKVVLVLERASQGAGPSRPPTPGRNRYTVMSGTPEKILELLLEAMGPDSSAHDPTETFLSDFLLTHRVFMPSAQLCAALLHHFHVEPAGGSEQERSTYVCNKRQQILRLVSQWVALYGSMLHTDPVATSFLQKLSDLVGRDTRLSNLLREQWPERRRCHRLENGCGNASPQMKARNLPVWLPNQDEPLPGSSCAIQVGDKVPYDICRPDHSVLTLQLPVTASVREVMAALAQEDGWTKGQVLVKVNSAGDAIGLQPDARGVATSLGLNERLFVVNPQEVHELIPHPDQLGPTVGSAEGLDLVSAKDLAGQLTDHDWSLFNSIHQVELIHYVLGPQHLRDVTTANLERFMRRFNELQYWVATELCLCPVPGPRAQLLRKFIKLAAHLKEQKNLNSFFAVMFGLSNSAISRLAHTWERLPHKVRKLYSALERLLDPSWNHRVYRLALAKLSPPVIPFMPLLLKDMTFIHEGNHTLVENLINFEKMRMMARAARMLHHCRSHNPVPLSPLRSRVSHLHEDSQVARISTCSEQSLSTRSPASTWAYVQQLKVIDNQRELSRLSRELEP
On the technique in general: qHTS replaces the single test concentration by a dilution series.

For experiment [2], the target named is Rap guanine nucleotide exchange factor 4 (Homo sapiens) (UniProt Q8WZA2). Nature of the experiment: Confirmatory qHTS for agonist of cAMP-regulated guanine nucleotide exchange factor 4 (EPAC2) (AID 1645884).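 Further: nucleotide exchange releases bodipy-GDP from Rap1 and this lowers its fluorescence; nearly all actives have a fitted effect of over 65% in size.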 Further: potency means the concentration at half of the fitted maximal effect. On activation: on the % scale 0 is the no-effect control and ±100 the full control effect.
Rap guanine nucleotide exchange factor 4 (Homo sapiens), sequence (Q8WZA2 whole entry, looked up): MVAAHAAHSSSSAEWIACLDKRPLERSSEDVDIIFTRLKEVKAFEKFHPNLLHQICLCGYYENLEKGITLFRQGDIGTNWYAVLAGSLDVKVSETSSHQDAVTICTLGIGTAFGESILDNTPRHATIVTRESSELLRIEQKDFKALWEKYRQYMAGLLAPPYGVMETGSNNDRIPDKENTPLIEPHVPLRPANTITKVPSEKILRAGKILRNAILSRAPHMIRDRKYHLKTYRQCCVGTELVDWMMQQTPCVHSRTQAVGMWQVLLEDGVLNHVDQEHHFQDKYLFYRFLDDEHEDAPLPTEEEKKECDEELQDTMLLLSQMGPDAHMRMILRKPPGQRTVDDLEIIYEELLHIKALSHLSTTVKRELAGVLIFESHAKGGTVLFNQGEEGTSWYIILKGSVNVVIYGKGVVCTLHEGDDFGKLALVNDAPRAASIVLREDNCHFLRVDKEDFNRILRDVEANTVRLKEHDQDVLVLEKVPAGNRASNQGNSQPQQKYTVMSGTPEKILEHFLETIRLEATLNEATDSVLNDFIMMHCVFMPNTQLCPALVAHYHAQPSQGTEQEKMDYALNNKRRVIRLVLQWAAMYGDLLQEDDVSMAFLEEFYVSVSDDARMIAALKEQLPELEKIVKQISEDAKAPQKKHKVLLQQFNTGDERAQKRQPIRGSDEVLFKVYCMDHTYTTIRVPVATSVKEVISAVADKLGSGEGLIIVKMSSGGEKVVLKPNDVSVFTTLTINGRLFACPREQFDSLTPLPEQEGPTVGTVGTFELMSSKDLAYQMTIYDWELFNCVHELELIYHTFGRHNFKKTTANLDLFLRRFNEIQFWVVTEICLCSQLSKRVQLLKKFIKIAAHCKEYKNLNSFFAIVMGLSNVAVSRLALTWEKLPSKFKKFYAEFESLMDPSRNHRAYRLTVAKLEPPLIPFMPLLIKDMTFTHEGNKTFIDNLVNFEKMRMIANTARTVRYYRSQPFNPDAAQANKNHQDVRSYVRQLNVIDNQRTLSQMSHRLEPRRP
Experiment [3] deals with Rap guanine nucleotide exchange factor 3 (Homo sapiens) (UniProt O95398). Nature of the experiment: Counterscreen qHTS for antagonist of cAMP-regulated guanine nucleotide exchange factor 3 (EPAC1) (AID 1645888). Further: % of control where 0% means no effect. Summed up:
(§1)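 Rap1B–BODIPY-GDP (250 nM) with 50 uM GDP; compounds pin-transferred to 9.74 nM–152 uM final (activator) or from 7.32 nM upwards (inhibitor). Fluorescence Ex/Em 480/540 nm read at 5 and 30 min, then after adding cAMP or buffer, at room temperature.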
On the technique in general: Counterscreens check selectivity or assay interference.

For experiment [4] the target is unchanged. As to the kind of experiment: Counterscreen qHTS for agonist of cAMP-regulated guanine nucleotide exchange factor 3 (EPAC1) (AID 1645889). Further: nearly all actives have a fitted effect of over 40% in size. Further: potency means the concentration at half of the fitted maximal effect. On activation: % of control where 0% means no effect. Summed up: as §1
Experiment [5] concerns the target Rap guanine nucleotide exchange factor 4 (Homo sapiens) (UniProt Q8WZA2). As to the kind of experiment: Confirmatory qHTS for antagonist of cAMP-regulated guanine nucleotide exchange factor 4 (EPAC2) (AID 1645885). Further: on the % scale 0 is the no-effect control and ±100 the full control effect; nearly all actives have a fitted effect of over 25% in size.
In experiment [6] the target is Tumor susceptibility gene 101 protein (Homo sapiens) (UniProt Q99816). As to the kind of experiment: qHTS Assay for Iinhibitors of HIV-1 Budding by Blocking the Interaction of PTAP/TSG101: Hit Validation (AID 651600). Further: nearly all actives have a fitted effect of over 70% in size. Further: potency means the concentration at half of the fitted maximal effect. On activity change, negative = inhibition: on the % scale 0 is the no-effect control and ±100 the full control effect. Summed up: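 FITC-PTAP peptide (50 nM final) binding to Tsg101 binding domain (10 uM final) was measured by polarization after 20 min at r.t. with compounds, in 10 mM HEPES pH 7.5 buffer with 0.15 M NaCl and 0.01% Tween 20.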
Tumor susceptibility gene 101 protein (Homo sapiens), sequence (Q99816 whole entry, looked up, the tested form may be a part): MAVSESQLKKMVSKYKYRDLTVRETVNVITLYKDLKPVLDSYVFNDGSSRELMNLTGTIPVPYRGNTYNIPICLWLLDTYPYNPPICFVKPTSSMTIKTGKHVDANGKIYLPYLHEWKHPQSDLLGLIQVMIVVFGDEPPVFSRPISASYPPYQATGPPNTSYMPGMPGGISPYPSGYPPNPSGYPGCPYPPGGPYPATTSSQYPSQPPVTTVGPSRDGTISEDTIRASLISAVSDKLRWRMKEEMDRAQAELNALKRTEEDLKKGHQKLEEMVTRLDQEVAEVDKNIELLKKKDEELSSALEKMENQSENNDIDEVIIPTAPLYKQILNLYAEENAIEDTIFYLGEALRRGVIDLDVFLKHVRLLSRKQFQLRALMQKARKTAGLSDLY

The structures appear in SMILES notation. Records with an inconclusive call do not appear. A number with no mark means an inactive call. Calls of active or inactive are those of the source. The call rests on the fitted dose curve; in most records, active means well fitted curve in the direction sought with a large enough effect; inconclusive means small, poorly fitted or top-dose-only effect, or another doubt; inactive means no such curve, though single readings can be large; an effect the other way counts as inactive or inconclusive.

Consider `CSc1ncccc1C(=O)OCc1c(F)cccc1Cl`, for which the Potency entry in experiment [1], in experiment [2] and in experiment [3] was “inactive” each time.

As for `O=C1N(Cc2ccccc2)c2ccc(Cl)cc2C12OCCO2`, the Potency result in experiment [1] was “inactive”. Moreover, the activation was 2.15% [at 17.1 µM, percent relative to cAMP agonist control] in experiment [2] and 35.6% [at 30.8 µM] in experiment [4]. Further, in experiment [3], the activity change, negative = inhibition is -8.76% [at 30.8 µM].

Turning to `CCSC1=NSC2=NC(=O)/C(=C\c3coc4ccccc4c3=O)C(=N)N12`, the Potency result in experiment [1] and in experiment [5] was “inactive” each time. In experiment [3], the activity change, negative = inhibition was 72.5% [at 30.8 µM].

Consider `CCCCNc1ccc2c3c(cccc13)C(=O)N(CCCC)C2=O`, for which the results for the Potency in experiment [6] and in experiment [4] were 4.11 µM (active) and 20 µM (active), respectively. In addition, the Potency entry in experiment [1] is “inactive”. Also, in experiment [2], the activation is -62.3% [at 17.1 µM, percent relative to cAMP agonist control]. Besides, the activity change, negative = inhibition in experiment [3] is 213% [at 30.8 µM].

Consider `O=C1CSC(c2ccc(Cl)c(Cl)c2)N1c1nccs1` (stereo unspecified), for which the Potency result in experiment [1], in experiment [2] and in experiment [3] was “inactive” throughout.

Consider `O=S1(=O)C=C(Oc2ccc3ccccc3c2)c2ccccc21`, for which the Potency entry in experiment [1] was “inactive”. The activation in experiment [2] is -2.76% [at 17.1 µM, percent relative to cAMP agonist control]. Moreover, the activity change, negative = inhibition in experiment [3] is 21.2% [at 30.8 µM].

As for `COc1ccc(NC(=O)c2csc3c2CCCCC3)c(OC)c1`, the Potency result in experiment [1], in experiment [2], in experiment [3] and in experiment [4] was “inactive” in each case.

As for `CC(=O)CCc1oc2c([N+](=O)[O-])cccc2c1-c1ccc(C)o1`, the Potency entry in experiment [1], in experiment [5] and in experiment [3] was “inactive” throughout.

In the case of `O=C(NCc1cccc(F)c1)c1cccc2c1C(=O)c1ccc(N3CCOCC3)cc1S2(=O)=O`, the Potency result in experiment [1], in experiment [5] and in experiment [3] was “inactive” throughout.

In the case of `Brc1ccccc1Cn1c(-c2cncs2)nc2ccccc21`, the Potency entry in experiment [1], in experiment [2] and in experiment [3] was “inactive” throughout.

Consider `CCN(CC)c1ccc2cc(C(=O)NNC(=O)c3ccc(S(=O)(=O)N4CCCCC4)cc3)c(=O)oc2c1`, for which the Potency entry in experiment [1], in experiment [3] and in experiment [4] was “inactive” throughout. For the same compound, in experiment [2], the Potency is 112 µM (active).

Consider `COc1ccc(CCNC(=S)N2CCN(S(=O)(=O)c3ccc(F)cc3)CC2)cc1`, for which the Potency entry in experiment [1], in experiment [5] and in experiment [3] was “inactive” each time.

As to `O=C(C1=NN(c2ccccc2)C2C(=O)N(c3ccccc3)C(=O)C12)c1ccccc1` (stereo unspecified), the Potency entry in experiment [6] and in experiment [1] was “inactive” in each case. For the same compound, the activation in experiment [2] was 11% [at 17.1 µM, percent relative to cAMP agonist control]. Moreover, the Potency in experiment [4] was 15.8 µM (active).

Consider `CCSc1nnc(-c2sc3nnc(-c4ccccc4)c(-c4ccccc4)c3c2N)o1`, for which the Potency in experiment [6] was 25.9 µM (active); in experiment [2], 112 µM (active). Besides, the Potency result in experiment [1] and in experiment [3] was “inactive” throughout.

For the compound `CN(C)c1ccc(/C=C/c2ccnc3c(Cl)cccc23)cc1`, the Potency entry in experiment [1] and in experiment [5] was “inactive” each time.

Values taken from PubChem BioAssay (NCATS).
